PubChem BioAssay (NCATS)
Results filed as inconclusive are left out. The source made the active and inactive calls. Calls come from the whole dose curve; as a rule, active = well fitted inhibition curve with a large enough effect; inconclusive = small, poorly fitted or top-dose-only effect; inactive = flat fitted curve, though single readings scatter.

Experiments:
Experiment in all cases: qHTS profiling for inhibitors of Plasmodium falciparum proliferation (AID 504749); note: nearly all actives have a fitted effect of over 60% in size
Conditions in all cases: P. falciparum in erythrocytes, SYBR Green DNA, 72 h; series mostly up to 28.7 µM
C2A = tested on: C2A
Method in brief: (§1)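 P. falciparum-infected erythrocytes (0.3% parasitemia, 2.5% hematocrit final) were exposed to compounds for 72 h at 37 C in 5% CO2, then lysed with SYBR Green buffer overnight at room temperature; parasite DNA fluorescence was normalized to artemisinin and DMSO controls.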

CP192 = tested on: CP192
Method in brief: as §1

CP194 = tested on: CP194
Method in brief: as §1

CP237 = tested on: CP237
Method in brief: as §1

CP269 = tested on: CP269
Method in brief: as §1

CP315 = tested on: CP315
Method in brief: as §1

CP329 = tested on: CP329
Method in brief: as §1

DIV30 = tested on: DIV30
Method in brief: as §1

ECU = tested on: ECU
Method in brief: as §1

HB3 = tested on: HB3
Method in brief: as §1

JCK = tested on: JCK
Method in brief: as §1

SC27B = tested on: SC27B
Method in brief: as §1

TAB113 = tested on: TAB113
Method in brief: as §1

TAB165 = tested on: TAB165
Method in brief: as §1

PC15 = tested on: PC15
Method in brief: as §1

PC49 = tested on: PC49
Method in brief: as §1

ATS95 = tested on: ATS95
Method in brief: as §1

CP250 = tested on: CP250
Method in brief: as §1

CP256 = tested on: CP256
Method in brief: as §1

CP260 = tested on: CP260
Method in brief: as §1

Measured: Potency

C=C1C(n2cnc3c(=O)[nH]c(N)nc32)C[C@H](O)[C@H]1CO (stereo partly drawn)
not listed: PC15 | PC49 | ATS95 | CP250 | CP256 | CP260
inactive: all other assays above

NC(C(=O)O)C(O)c1ccc(O)c(O)c1 (stereo not drawn)
inactive: CP315 | JCK | PC15 | PC49

CC1CCC(O)C/C1=C\C=C1/CCCC2(C)C1CCC2C(C)/C=C/C(C)C(C)C (stereo not drawn)
not listed: DIV30 | ECU
inactive: all other assays above

Cc1c(C)c2c(c(C)c1O)CCC(C)(CCCC(C)CCCC(C)CCCC(C)C)O2 (stereo not drawn)
inactive: all assays above

CC(=O)O[C@]1(C(C)=O)CCC2C3CCC4=CC(=O)CCC4(C)C3(F)C(O)CC21C (stereo partly drawn)
inactive: all assays above

C[C@]12CC[C@@H]3c4ccc(O)cc4CC[C@H]3[C@@H]1CCC2OC(=O)CCC1CCCC1 (stereo partly drawn)
not listed: CP237 | PC15
inactive: all other assays above

COC(=O)C1C2CC3c4[nH]c5cc(OC)ccc5c4CCN3CC2CC(OC)C1OC (stereo not drawn)
not listed: DIV30
inactive: all other assays above

C=C(CC[C@@H](C)[C@H]1CCC2[C@]1(C)CC[C@]13C[C@@]14CCC(OC(=O)/C=C/c1ccc(O)c(OC)c1)C(C)(C)[C@@H]4CC[C@@]23C)C(C)C (stereo partly drawn)
inactive: all assays above

O=C(O)C[CH2][Ge](=[O])[O][Ge](=[O])[CH2]CC(=O)O
inactive: all assays above
